# Laboratory results from PubChem BioAssay (NCATS).
# Records with an inconclusive call do not appear. A call without a number means that no potency is given here. Activity calls are given as the source filed them. Calls follow the shape of the dose curve; as a rule, active = well fitted curve in the direction sought with a large enough effect; inconclusive = small, poorly fitted or top-dose-only effect, or another doubt; inactive = no such curve, though single readings can be large; an effect the other way counts as inactive or inconclusive.
# Legend:
# [1] = qHTS of pediatric cancer cell lines to identify multiple opportunities for drug repurposing: Primary screen for RD cells (AID 1347104); also: nearly all actives have a fitted effect of over 55% in size; also: potency is read from the fitted curve at half-maximal effect
# Outline: (§1)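 Plated cells (500-1,000 per well, growth media) were allowed to settle for 5 hours, treated with compound dilutions for 48 hours, then lysed with CellTiter-Glo for 15 min at room temperature before luminescence reading.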
# [2] = qHTS of pediatric cancer cell lines to identify multiple opportunities for drug repurposing: Primary screen for MG 63 (6-TG R) cells (AID 1347105); also: nearly all actives have a fitted effect of over 50% in size; also: potency is read from the fitted curve at half-maximal effect
# Outline: as §1
# [3] = qHTS of pediatric cancer cell lines to identify multiple opportunities for drug repurposing: Primary screen for control Hh wild type fibroblast cells (AID 1347106);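 also: series mostly up to about 46 µM; a drop in luminescence marks cytotoxicity and a rise apparent proliferation; nearly all actives have a fitted effect of over 55% in size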
# Outline: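 Viability after 48 h compound treatment at 37C, 500-1,000 cells/well, read as ATP luminescence with CellTiter-Glo. Primary screens used 11-point (MIPE, 0.78 nM-46 µM) or 8-point (NPC, 0.59 nM-46 µM) final concentrations; follow-up screens used 11-point dilutions.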
# [4] = qHTS of pediatric cancer cell lines to identify multiple opportunities for drug repurposing: Primary screen for Rh30 cells (AID 1347107); also: nearly all actives have a fitted effect of over 75% in size; also: potency is read from the fitted curve at half-maximal effect
# Outline: (§2)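 Cells (500-1,000/well) rested 5 h, then received compounds for 48 h; metabolically active cells were measured by CellTiter-Glo luminescence. Final concentrations spanned up to 46 µM (MIPE, 11-point) or 0.59 nM-46 µM (NPC, 8-point) in primary screens, 11-point in follow-ups.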
# [5] = qHTS of pediatric cancer cell lines to identify multiple opportunities for drug repurposing: Primary screen for Rh41 cells (AID 1347108); also: nearly all actives have a fitted effect of over 70% in size; also: potency is read from the fitted curve at half-maximal effect
# Outline: as §1
# [6] = qHTS of pediatric cancer cell lines to identify multiple opportunities for drug repurposing: Confirmatory screen for NB1643 cells (AID 1347109); also: nearly all actives have a fitted effect of over 45% in size; also: potency is read from the fitted curve at half-maximal effect
# Outline: as §2
# [7] = qHTS of pediatric cancer cell lines to identify multiple opportunities for drug repurposing: Confirmatory screen for A673 cells (AID 1347110);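 also: cells exposed to compound for 48 h before the viability read; nearly all actives have a fitted effect of over 65% in size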; also: potency is read from the fitted curve at half-maximal effect
# Outline: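 Cells plated at 500-1,000/well were treated five hours later with multi-point dilutions up to 46 µM final. After two days, CellTiter-Glo was added and luminescence read.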
# [8] = qHTS of pediatric cancer cell lines to identify multiple opportunities for drug repurposing: Confirmatory screen for SK-N-MC cells (AID 1347111);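 also: cells exposed to compound for 48 h before the readout; nearly all actives have a fitted effect of over 70% in size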; also: potency is read from the fitted curve at half-maximal effect
# Outline: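 Seed 500-1,000 cells/well; rest 5 h at 37 degrees C. Pin-transfer compounds, 11-point titration. Incubate 48 h. Add CellTiter-Glo, 15 min RT, read luminescence.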
# [9] = qHTS of pediatric cancer cell lines to identify multiple opportunities for drug repurposing: Confirmatory screen for BT-12 cells (AID 1347112); also: nearly all actives have a fitted effect of over 55% in size; also: potency is read from the fitted curve at half-maximal effect
# Outline: as §2
# [10] = qHTS of pediatric cancer cell lines to identify multiple opportunities for drug repurposing: Confirmatory screen for NB-EBc1 cells (AID 1347115);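 also: cells exposed to compound for 48 h before the viability read; nearly all actives have a fitted effect of over 45% in size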; also: potency is read from the fitted curve at half-maximal effect
# Outline: as §2
structure (smiles),measurement,setting,value
CCc1ccc(C2CCNCC2)cc1,Potency,[1],inactive
same,Potency,[2],inactive
same,Potency,[3],inactive
same,Potency,[4],inactive
same,Potency,[5],inactive
same,Potency,[6],inactive
same,Potency,[7],inactive
same,Potency,[8],inactive
same,Potency,[9],inactive
same,Potency,[10],inactive
Nc1ccccc1C(=O)OCC(O)CO (configuration not stated),Potency,[1],inactive
same,Potency,[2],inactive
same,Potency,[3],inactive
same,Potency,[4],inactive
same,Potency,[5],inactive
CC(C)(O)C(Cl)(Cl)Cl,Potency,[1],inactive
same,Potency,[2],inactive
same,Potency,[3],inactive
same,Potency,[4],inactive
same,Potency,[5],inactive
O=C(O)CCCCCCNC1c2ccccc2CCc2ccccc21,Potency,[1],inactive
same,Potency,[2],inactive
same,Potency,[3],inactive
same,Potency,[4],inactive
same,Potency,[5],inactive
COc1ccc(OC)c(CC(C)N)c1 (configuration not stated),Potency,[1],inactive
same,Potency,[2],inactive
same,Potency,[3],inactive
same,Potency,[4],inactive
same,Potency,[5],inactive
C1CN2CCC1CC2,Potency,[1],inactive
same,Potency,[2],inactive
same,Potency,[3],inactive
same,Potency,[4],inactive
same,Potency,[5],inactive
CC(CC(C(N)=O)(c1ccccc1)c1ccccc1)N(C)C (configuration not stated),Potency,[1],inactive
same,Potency,[2],inactive
same,Potency,[3],inactive
same,Potency,[4],inactive
same,Potency,[5],inactive
O=c1[nH]c2cc(Cl)ccc2n1C1CCNCC1,Potency,[1],inactive
same,Potency,[2],inactive
same,Potency,[3],inactive
same,Potency,[4],inactive
same,Potency,[5],inactive
CC[C@]1(O)CC[C@H]2[C@@H]3CCC4=CCCC[C@@H]4[C@H]3CC[C@@]21C,Potency,[1],inactive
same,Potency,[3],inactive
same,Potency,[4],inactive
same,Potency,[5],inactive
CC1=C2[C@H]3OC(=O)[C@@H](C)[C@@H]3CC[C@@]2(C)C=CC1=O,Potency,[1],inactive
same,Potency,[3],inactive
same,Potency,[4],inactive
same,Potency,[5],inactive
CCOC(=O)NC(C)(C)Cc1ccc(Cl)cc1,Potency,[1],inactive
same,Potency,[3],inactive
same,Potency,[4],inactive
same,Potency,[5],inactive
C[C@H]1CNCCc2ccc(Cl)cc21,Potency,[1],inactive
same,Potency,[3],inactive
same,Potency,[4],inactive
same,Potency,[5],inactive
Nc1ccc(Cl)cc1C(=O)c1ccccc1F,Potency,[1],inactive
same,Potency,[3],inactive
same,Potency,[4],inactive
same,Potency,[5],inactive
CNC(=O)Oc1cccc2ccccc12,Potency,[1],inactive
same,Potency,[3],inactive
same,Potency,[4],inactive
same,Potency,[5],inactive
C[C@H]1C(=O)O[C@@H]2CCN3CC=C(COC(=O)[C@](C)(O)[C@]1(C)O)[C@H]23,Potency,[1],inactive
same,Potency,[3],inactive
same,Potency,[4],inactive
same,Potency,[5],inactive
CC(Cc1ccccc1)NCc1ccccc1Cl (configuration not stated),Potency,[1],inactive
same,Potency,[3],inactive
same,Potency,[4],inactive
same,Potency,[5],inactive
CCCC[N+]1(C)[C@@H]2CC(OC(=O)[C@H](CO)c3ccccc3)C[C@H]1[C@@H]1O[C@@H]12 (some centres not stated),Potency,[1],inactive
same,Potency,[3],inactive
same,Potency,[4],inactive
same,Potency,[5],inactive
CC(C)NCC(O)c1ccc(N)c(C#N)c1 (configuration not stated),Potency,[1],inactive
same,Potency,[3],inactive
same,Potency,[4],inactive
same,Potency,[5],inactive
CC(C)C(Br)C(=O)NC(N)=O (configuration not stated),Potency,[1],inactive
same,Potency,[3],inactive
same,Potency,[4],inactive
same,Potency,[5],inactive
Clc1ccc(CSC(Cn2ccnc2)c2ccc(Cl)cc2Cl)cc1 (configuration not stated),Potency,[1],23.7 µM (active)
same,Potency,[3],inactive
OC(O)C(Cl)(Cl)Cl,Potency,[1],inactive
same,Potency,[3],inactive
same,Potency,[4],inactive
same,Potency,[5],inactive
CCN(CC)Cc1nccn1-c1ccc([N+](=O)[O-])cc1C(=O)c1ccccc1Cl,Potency,[1],inactive
same,Potency,[3],inactive
same,Potency,[4],inactive
same,Potency,[5],inactive
COc1ccc2[nH]cc(CCN(C(C)C)C(C)C)c2c1,Potency,[1],inactive
same,Potency,[3],inactive
same,Potency,[4],inactive
same,Potency,[5],inactive
O=C1CN2CCOC2(c2ccccc2Cl)c2cc(Cl)ccc2N1 (configuration not stated),Potency,[1],inactive
same,Potency,[3],inactive
same,Potency,[4],inactive
same,Potency,[5],inactive
C[N+]1(CCC(C(N)=O)(c2ccccc2)c2ccccc2)CCCCC1,Potency,[1],inactive
same,Potency,[3],inactive
same,Potency,[4],inactive
same,Potency,[5],inactive
C[C@]12CC[C@H]3[C@@H](CCC4=CC(=O)CC[C@@]43C)[C@@H]1CC[C@@H]2C(=O)O,Potency,[1],inactive
same,Potency,[3],inactive
same,Potency,[4],inactive
same,Potency,[5],inactive
CN1C(=O)CN=C(c2ccccc2)c2cc(Cl)ccc21,Potency,[1],inactive
same,Potency,[3],inactive
same,Potency,[4],inactive
same,Potency,[5],inactive
CC1N=C(N)OC1c1ccccc1 (configuration not stated),Potency,[1],inactive
same,Potency,[3],inactive
same,Potency,[4],inactive
same,Potency,[5],inactive
ClCc1cccc(Cl)c1,Potency,[1],inactive
same,Potency,[3],inactive
same,Potency,[4],inactive
same,Potency,[5],inactive
CCC1(CC)C(=O)NC(=O)NC1=O,Potency,[1],inactive
same,Potency,[3],inactive
same,Potency,[4],inactive
same,Potency,[5],inactive
Cc1ccc(N=CN(C)C=Nc2ccc(C)cc2C)c(C)c1,Potency,[1],inactive
same,Potency,[3],inactive
same,Potency,[4],inactive
same,Potency,[5],inactive
O=C(O)Cc1ccccc1,Potency,[1],inactive
same,Potency,[2],inactive
same,Potency,[3],inactive
same,Potency,[4],inactive
same,Potency,[5],inactive
same,Potency,[7],inactive
same,Potency,[10],inactive
COc1cc(CC#N)cc(OC)c1OC,Potency,[1],inactive
same,Potency,[3],inactive
same,Potency,[4],inactive
same,Potency,[5],inactive
Cc1nc2ccccc2c(=O)n1-c1ccccc1Cl,Potency,[1],inactive
same,Potency,[3],inactive
same,Potency,[4],inactive
same,Potency,[5],inactive
Cc1ccc([N+](=O)[O-])[c]2c1[O][Hg]2,Potency,[1],0.188 µM (active)
same,Potency,[2],1.33 µM (active)
same,Potency,[4],2.11 µM (active)
same,Potency,[5],0.668 µM (active)
same,Potency,[6],0.737 µM (active)
same,Potency,[7],0.737 µM (active)
same,Potency,[8],0.233 µM (active)
same,Potency,[9],4.14 µM (active)
same,Potency,[10],2.93 µM (active)
Oc1c(Br)cc(Br)cc1Br,Potency,[1],inactive
same,Potency,[3],inactive
same,Potency,[4],inactive
same,Potency,[5],inactive
COCC(=O)N(c1c(C)cccc1C)C(C)C(=O)OC (configuration not stated),Potency,[1],inactive
same,Potency,[3],inactive
same,Potency,[4],inactive
same,Potency,[5],inactive
O=C(CCCCl)c1ccc(F)cc1,Potency,[1],inactive
same,Potency,[3],inactive
same,Potency,[4],inactive
same,Potency,[5],inactive
Cc1ncc2n1-c1ccc(Cl)cc1C(c1ccccc1F)=NC2,Potency,[1],inactive
same,Potency,[3],inactive
same,Potency,[4],inactive
same,Potency,[5],inactive
CCN(CC)C(C)C(=O)c1ccccc1 (configuration not stated),Potency,[1],inactive
same,Potency,[3],inactive
same,Potency,[4],inactive
same,Potency,[5],inactive
CC(=O)OC1(c2ccccc2)CCN(CCc2ccccc2)CC1,Potency,[1],62.3 µM (active)
same,Potency,[2],inactive
same,Potency,[3],inactive
same,Potency,[5],49.5 µM (active)
COc1ccc2c3c1O[C@H]1[C@@H](O)C=C[C@H]4[C@@H](C2)N(C)CC[C@@]341,Potency,[1],47.6 µM (active)
same,Potency,[3],inactive
same,Potency,[4],inactive
CC(C)=C[C@@H]1[C@@H](C(=O)OCc2coc(Cc3ccccc3)c2)C1(C)C,Potency,[1],inactive
same,Potency,[3],inactive
same,Potency,[4],inactive
same,Potency,[5],inactive
CN1CCc2cc(Cl)c(O)cc2[C@H]2c3ccccc3CC[C@@H]21,Potency,[1],inactive
same,Potency,[3],inactive
same,Potency,[4],inactive
same,Potency,[5],inactive
O=C(N[C@@H]1N=C(c2ccccc2F)c2cccc3c2N(CC3)C1=O)c1cc2ccccc2[nH]1,Potency,[1],inactive
same,Potency,[3],inactive
same,Potency,[4],inactive
same,Potency,[5],inactive
CC(CC(C#N)(c1ccccc1)c1ccccc1)N(C)C (configuration not stated),Potency,[1],54.5 µM (active)
same,Potency,[3],inactive
same,Potency,[4],inactive
same,Potency,[5],inactive
CCC1(c2ccccc2)CCC(=O)NC1=O (configuration not stated),Potency,[1],inactive
same,Potency,[3],inactive
same,Potency,[4],inactive
same,Potency,[5],inactive
Oc1ccc([C@H]2CNCc3c2ccc(O)c3O)cc1O,Potency,[1],inactive
same,Potency,[3],inactive
same,Potency,[4],inactive
same,Potency,[5],inactive
CC[n+]1c(-c2ccccc2)c2cc(N)ccc2c2ccc(N)cc21,Potency,[1],13.3 µM (active)
same,Potency,[5],3.35 µM (active)
same,Potency,[6],11.7 µM (active)
same,Potency,[7],3.29 µM (active)
same,Potency,[8],2.08 µM (active)
same,Potency,[9],1.47 µM (active)
same,Potency,[10],5.22 µM (active)
